# Screening data: PubChem BioAssay, National Center for Advancing Translational Sciences (NCATS)
# Hits are enriched below; roughly 19% of the tested compounds scored in any of these assays.
# TDP1 cell noCPT: qHTS for Inhibitors of human tyrosyl-DNA phosphodiesterase 1 (TDP1): qHTS in cells in absence of CPT; DT40 Tdp1-/- hTDP1 cells, no CPT, ATP luminescence, 48 h; hit rate 15% among 420,000; Potency, µM (top dose mostly 46.2 µM), for the others: top-dose activity change, negative = growth inhibition, most hits filed as inhibitors; AID 686978, 2013; also: potency is read from the fitted curve at half-maximal effect; nearly all actives have a fitted effect of over 55% in size
#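 Cells were dispensed at 400 per well, compounds added by pin tool, plates incubated ≥48 hr at 37 °C, then CellTiter-Glo added for 30 min at room temperature before luminescence reading. Line: DT40 Tdp1-/- complemented with hTDP1; camptothecin omitted.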
# ELG1 DNA repair: qHTS screen for small molecules that inhibit ELG1-dependent DNA repair in human embryonic kidney (HEK293T) cells expressing luciferase-tagged ELG1; HEK293T ELG1-luciferase reporter, luminescence, 16 h; DNA damage induced by 5-fluorouridine; Potency, µM (highest dose often 46.1 µM), for the others: top-dose activity change, negative = inhibition, most hits filed as inhibitors; hit rate 2.3% among 330,000; AID 504467, 2011; also: potency is read from the fitted curve at half-maximal effect; nearly all actives have a fitted effect of over 55% in size
#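 Cells (2,000 per well) received 5-fluorouridine plus test compound or DMSO and were incubated 16 hr at 37 °C, 5% CO2. Luciferase activity was read by luminescence 30 min after ONE-Glo addition; signal suppression marked inhibition of damage-induced ELG1 function.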
# HT1080-NT tox: qHTS for induction of synthetic lethality in tumor cells producing 2HG: qHTS for the HT-1080-NT fibrosarcoma cell line; hit rate 1.6% among 360,000; AID 686970, 2013; HT-1080-NT fibrosarcoma viability, CellTiter-Glo ATP luminescence, 48 h; Potency, µM (top dose mostly 46.1 µM), for inactives: at the highest dose activity, negative = less viability, usual class: cytotoxic;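 also: NT is the 2HG producing partner of a matched IDH1 knockdown line; potency is read from the fitted curve at half-maximal effect; 0% = DMSO-treated cells and -100% = media-only wells without cells; nearly all actives have a fitted effect of over 55% in size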
#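 Fibrosarcoma NT cells, 750 per well in 5% FBS RPMI, were exposed to compound for 48 hours. Viability: CellTiter-Glo luminescence.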
# DT40 TDP1 CPT: qHTS for Inhibitors of human tyrosyl-DNA phosphodiesterase 1 (TDP1): qHTS in cells in presence of CPT | Potency, µM (highest dose often 46.2 µM), without a hit: at the top dose activity change, negative = growth inhibition, most hits filed as inhibitors | AID 686979, 2013 | chicken DT40 Tdp1-/-;hTDP1 cells + 20 nM CPT, ATP luminescence, 48 h | hit rate 12% among 420,000; also: potency is read from the fitted curve at half-maximal effect; nearly all actives have a fitted effect of over 55% in size
#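 Cell growth measured by CellTiter-Glo luminescence after a minimum 48 h, 37 C compound exposure with 20 nM CPT in Tdp1-knockout DT40 cells stably expressing hTDP1, seeded 400/well; qHTS titration format.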
# IL1B secr inh: qHTS for Inhibitors of Inflammasome Signaling: IL-1-beta AlphaLISA Primary Screen; THP-1 LPS/ATP IL-1B secretion, AlphaLISA, 16 h; active compounds read low; activity change, % at 57.5 µM; hit rate 4.7% among 360,000; in the data active = activity change below about -50%; inconclusive = mostly about -30% to -49%
#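 Secreted IL-1B measured by AlphaLISA bead assay after 16 h compound exposure of THP-1 cells; compounds (final up to 57.5 uM) added 1 h before LPS (250 ng/mL) and ATP (1.25 mM) stimulation; lower signal means less secretion.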
# HT1080 IDH1KD tx: qHTS for induction of synthetic lethality in tumor cells producing 2HG: qHTS for the HT-1080-IDH1KD cell line; hit rate 2% among 360,000; Potency, µM (top dose mostly 46.1 µM), for the others: at the highest dose activity, negative = toxicity, actives largely listed as cytotoxic; HT-1080 IDH1 knockdown viability, ATP luminescence, 48 h; AID 686971, 2013;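 also: potency is read from the fitted curve at half-maximal effect; 0% = DMSO wells and -100% = cell-free medium wells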
#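 CellTiter-Glo luminescence after 48 h compound exposure at 37 degrees C of IDH1-knockdown HT-1080 cells in 5% FBS RPMI. %Activity scaled between DMSO wells and cell-free media wells, with curves fitted and assigned curve classes.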
# An asterisk follows results filed as active; ? = inconclusive; . = not tested or not shown; [ ] = remark or other dose. Unless noted, calls follow the shape of the dose curve; as a rule, active = well fitted curve in the direction sought with a large enough effect; inconclusive = small, poorly fitted or top-dose-only effect, or another doubt; inactive = no such curve, though single readings can be large; an effect the other way counts as inactive or inconclusive. Unless noted, % is scaled to controls: 0 for no effect and ±100 for the full control effect.
SMILES,TDP1 cell noCPT,ELG1 DNA repair,HT1080-NT tox,DT40 TDP1 CPT,IL1B secr inh,HT1080 IDH1KD tx
CC(=O)NC(c1ccc2ccccc2c1)c1ccc2cccnc2c1O (centres undefined),4.61µM*,?,?,3.26µM*,138.7,?
CCOC(=O)c1c(-c2ccccc2)csc1NC(=O)C(C)NCCCN1CCOCC1 (centres undefined),?,-16.8%,?,?,-53.4*,?
CN(C(=O)CN1C(=O)C2C3CC(C(Br)C3Br)C2C1=O)C1CCCCC1 (centres undefined),-26.1%,19.5%,-10.1%,4.6%,33.9,-21.9%
CC(C)C1C(=O)N(Cc2cn(CCC3OCCO3)nn2)CCS(=O)(=O)N1Cc1ccc(-c2cccc(CO)c2)cc1 (centres undefined),23.1µM*,.,0.8%,?,0.0,11.7%
COC(=O)c1ccccc1NC(=O)Cn1c(-c2nonc2N)nc2ccccc21,0.708µM*,18.4%,0.708µM*,0.794µM*,43.2,0.316µM*
Cc1ccc(C)c(N2CCN(C(=O)c3ccc(Nc4nc5ccccc5n5nnnc45)cc3)CC2)c1,-11.0%,.,.,2.3%,.,.
CC(C)c1nn2c(=O)cc(COC(=O)c3cccc(NC(=O)CCc4ccccc4)c3)nc2s1,-10.8%,.,.,10.8%,.,.
COc1ccccc1-c1nnc2sc(COc3ccc(F)cc3)nn12,?,?,-11.9%,?,-66.8*,-16.9%
COc1cc2nc(C3CCC3)nc(N3CCN(c4ccccc4OC)CC3)c2cc1OC,16.4µM*,11.6µM*,-17.1%,16.4µM*,-24.7,-20.3%
Cc1ccc(C)c(NC(=S)N/N=C2/CCCCc3ccccc32)c1,?,-12.1%,-21.4%,?,-12.9,?
COc1cccc(NC(=O)COC(=O)c2cc(S(=O)(=O)N3CCOCC3)ccc2C)c1,-16.6%,16.4µM*,-2.0%,-19.1%,4.0,-3.3%
CC1CCN(S(=O)(=O)c2ccc3c(c2)c(=O)c(C(=O)N2CCN(c4cccc(Cl)c4)CC2)cn3C)CC1,-19.8%,.,.,?,.,.
O=C1SCCN1N=Cc1ccc([N+](=O)[O-])o1,18.4µM*,.,?,8.2µM*,9.3,-4.8%
COc1ccc(-c2cc(C(F)(F)F)n3nc(-c4ccc(Cl)cc4)cc3n2)cc1OC,?,.,.,-25.9%,.,.
Cc1sc(NC(=O)CN(Cc2ccccc2)C(=O)C2CC2)c(C(N)=O)c1C,4.61µM*,?,-2.4%,8.2µM*,33.2,-1.7%
COc1ccc(/C=C2\SC(N3CCCCC3)=NC2=O)cc1,?,?,-0.9%,11.6µM*,-1.0,-14.7%
CCOC(=O)c1c(-c2ccc(C)o2)csc1NC(=S)NC(=O)c1cccs1,?,16.4µM*,-20.4%,?,12.0,-27.2%
COCc1c(C(=O)N2CCN(S(=O)(=O)c3ccccc3Cl)CC2)oc2ccccc12,?,10µM*,-9.0%,?,12.1,-9.8%
COC(=O)N1CCC2(CCCN(c3ccccn3)C2)CC1,-15.9%,.,.,-10.2%,.,.
COC(=O)c1c(NC(=O)c2cccc(S(=O)(=O)N3CCN(C)CC3)c2)sc(C)c1C,14.6µM*,?,-13.3%,14.6µM*,-76.8*,-25.9%
